Records with an inconclusive call do not appear. Where a call stands in place of a potency, no number is given. A number with no mark means an inactive call. The source made the active and inactive calls. Calls follow the shape of the dose curve; as a rule, active = well fitted cell-killing curve with a large enough effect; inconclusive = small, poorly fitted or top-dose-only effect, or effect the other way; inactive = flat fitted curve, though single readings scatter.

For this assay, the system named is OV90. Briefly: Primary qHTS to identify gynecologic anti-cancer compounds using libraries of approved drugs and bioactive compounds (AID 1345084). Also: nearly all actives have a fitted effect of over 55% in size. The note with it: Gynecologic cancer cell panel viability, ATPlite luminescence, 48 h; series mostly up to 57.5 µM. The method, boiled down: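 Measured: luminescence after ATPlite addition (15 min, RT). Exposure: 48 h, 37 C, 5% CO2.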
For `CC1(C)CCC(C)(C)c2cc3c(cc21)Sc1ccccc1N=C3c1ccc(C(=O)O)cc1`, the Potency entry is “inactive”. On to `O=C(O)c1n[nH]c2c1C[C@H]1C[C@@H]21`, for which the Potency result is “inactive”. The same measure, in the same setting: in the case of `COc1cc(C2Oc3c(O)cc(CCCO)cc3C2CO)ccc1O[C@H]1O[C@H](C)[C@@H](O)[C@H](O)[C@@H]1O` (stereo partly drawn) it was “inactive”. On the same count and under the same terms, in the case of `CC(=C/C(=O)O)/C=C/[C@]1(O)[C@@]2(C)CO[C@]1(C)C[C@H](O[C@@H]1O[C@H](CO)[C@@H](O)[C@H](O)[C@H]1O)C2` it was “inactive”; in that of `CC1(C)CC[C@]2(C(=O)O)CC[C@]3(C)C(=CCC4[C@@]5(C)C[C@H](O)[C@H](O[C@@H]6OC[C@H](O)[C@H](O)[C@H]6O)[C@@](C)(CO)C5CC[C@]43C)[C@@H]2C1` (stereo partly drawn), “inactive”.

`C1CCN2CC3C[C@@H](CN4CCCC[C@@H]34)[C@H]2C1`: the Potency entry was “inactive”. Same read-out and setting: the same measure for `COc1ccc(C)c2sc(NC(=O)c3ccncc3)nc12`: “inactive”; for `CC(C)[C@@H](C)/C=C/[C@@H](C)[C@H]1CC[C@H]2C3=CC=C4C[C@@H](O)CC[C@]4(C)[C@H]3CC[C@]12C`: “inactive”; for `COc1ccccc1CC(C(=O)O)N(C)C(=O)c1ccccc1` (stereo not drawn): “inactive”. The same measure, in the same setting: in the case of `C=C1[C@@H]2[C@H]3OC(=O)C(=C)[C@@H]3CC[C@@](C)(O)[C@@H]2C[C@@H]1O[C@@H]1O[C@H](CO)[C@@H](O)[C@H](O)[C@H]1O` it was “inactive”; in that of `COCCCNCC1COc2ccccc2O1` (stereo not drawn), “inactive”; in that of `COc1cc(/C=C/C(=O)OC2CC(OC(C)=O)C(OC(C)=O)C3C2CCC2C(=O)OC(c4ccoc4)CC23C)ccc1O[C@@H]1O[C@H](CO)[C@@H](O)[C@H](O)[C@H]1O` (stereo partly drawn), “inactive”.

`CO[C@@H]1CC[C@H](OC[C@]2(COC(=O)c3ccc(C)[nH]3)[C@H](OC(C)=O)CC[C@@]3(C)[C@@H]4CC=C(C)[C@@H](C5=C(O)C(=O)OC5O)[C@]4(C)CC[C@@H]32)O[C@H]1C` (stereo partly drawn): the Potency entry is “inactive”. On to `C=C1CCC2C(OC(=O)C2(O)COC(C)=O)C2C(=C)C(O)CC12` (stereo not drawn), for which the Potency result was “inactive”. With `CC1=C2C=C(CO)C(CO)CCC2(C)CCC1=O` (stereo not drawn), the Potency entry was “inactive”. Same read-out and setting: in the case of `C=C1[C@H]2CC[C@]3(O)[C@@](CC[C@@H]4[C@](C)(C(=O)O)CCC[C@]43C)(C2)[C@H]1OC(=O)/C(C)=C\C` it was “inactive”; in that of `O=C(O[C@H]1[C@@H]2C=CO[C@@H](O[C@@H]3O[C@H](CO)[C@@H](O)[C@H](O)[C@H]3O)[C@@H]2[C@@]2(CO)O[C@@H]12)c1ccc(O)cc1`, “inactive”. Still for that read-out and setting: in the case of `CC(C)(O)/C=C1/C(=O)C(C)(C)C(=O)C(C)(C)C1(O)O[C@@H]1O[C@H](COC(=O)c2cc(O)c(O)c(O)c2)[C@@H](O)[C@H](O)[C@H]1O` (stereo partly drawn) it was “inactive”; in that of `CN1CC[C@@H](NC(=O)Nc2ccc(C#N)cc2)C[C@@H]1c1nc2ccccc2[nH]1`, “inactive”. As for `C[C@H]1[C@H](C)CC[C@]2(C(=O)O[C@@H]3O[C@H](CO)[C@@H](O)[C@H](O)[C@H]3O)CC[C@]3(C(=O)O)C(=CCC4[C@@]5(C)CC[C@H](O[C@@H]6O[C@H](CO)[C@@H](O)[C@H](O)[C@H]6O)C(C)(C)C5CC[C@]43C)[C@H]12` (stereo partly drawn), the activity change, negative = cytotoxicity is -4.18% [at 11.6 µM]. Turning to `c1nc(NC2CCCCCC2)c2cc(CNC[C@H]3CCCO3)sc2n1`, the Potency result was “inactive”. The same measure, in the same setting: in the case of `CCNC(=O)[C@H]1O[C@H](n2cnc3c(NCC(c4ccccc4)c4ccccc4)nc(C(=O)NCCNC(=O)NC4CCN(c5ccccn5)CC4)nc32)[C@H](O)[C@@H]1O` it was “inactive”. Same read-out and setting: in the case of `CC1CC(=O)C2=C(O1)OC1(C)CCC3C(C)(C)C=CC(=O)C3(C)C1C2` (stereo not drawn) it was “inactive”.

As for `COc1ncc(-c2ccc3c(Nc4cc(Oc5cc(F)cc(F)c5)cc(C(=O)O)c4)c(S(=O)(=O)NC4CC4)cnc3c2)c(OC)n1`, the Potency entry was “inactive”. On the same count and under the same terms, in the case of `CC(=O)O[C@@H]1[C@H]2[C@@H](OC(=O)c3ccccc3)[C@@H](C)C[C@]2(O)[C@H](OC(C)=O)[C@@]2(C)[C@@H]3CC(C)(C)C(=O)[C@]3(OC(C)=O)C[C@@]12C` it was “inactive”; in that of `COc1ccc(/C=C/C(=O)O[C@@H]2[C@@H](OC(C)=O)[C@@H](OC(C)=O)[C@H](O[C@H]3[C@@H]4C=CO[C@@H](O[C@@H]5O[C@H](CO)[C@@H](O)[C@H](O)[C@H]5O)[C@@H]4[C@@]4(CO)O[C@@H]34)O[C@H]2C)cc1O`, “inactive”. The same measure, in the same setting: in the case of `CC1=CC(=O)OC(C)(CC(C)(O)C(=O)O)C1` (stereo not drawn) it was “inactive”.

As for `O=C(OCc1cccc(O)c1O[C@@H]1O[C@H](CO)[C@@H](O)[C@H](O)[C@H]1O)C1(O)C(=O)C2C=CC1C1C=CC(=O)C(O)(C(=O)OCc3cccc(O)c3O[C@@H]3O[C@H](CO)[C@@H](O)[C@H](O)[C@H]3O)C21` (stereo partly drawn), the activity change, negative = cytotoxicity is -13.1% [at 11.6 µM].
